This assay addresses Calcium and integrin-binding protein 1 (Homo sapiens) (UniProt Q99828). The assay can be described thus: Primary qHTS for Identification of Calcium Integrin Binding Protein 1 (CIB1) Competitor (AID 1508620).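 Also: GST tagged CIB1 binding a fluorescein labelled alphaIIb integrin peptide tracer; top concentration of the series differs between compounds.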 Summed up:
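Fluorescence polarization competition: CIB1-GST (1 uM final) preincubated with compound 15 min at room temperature, then FITC-labeled alphaIIb peptide (100 nM final) added for another 15 min. Polarization read at Ex 480/Em 540.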

Inconclusive results are not listed. A call without a number means that no potency is given here. The source made the active and inactive calls. Calls follow the shape of the dose curve; as a rule, active = well fitted inhibition curve with a large enough effect; inconclusive = small, poorly fitted or top-dose-only effect; inactive = flat fitted curve, though single readings scatter.

Calcium and integrin-binding protein 1 (Homo sapiens), sequence (Q99828 whole entry, looked up): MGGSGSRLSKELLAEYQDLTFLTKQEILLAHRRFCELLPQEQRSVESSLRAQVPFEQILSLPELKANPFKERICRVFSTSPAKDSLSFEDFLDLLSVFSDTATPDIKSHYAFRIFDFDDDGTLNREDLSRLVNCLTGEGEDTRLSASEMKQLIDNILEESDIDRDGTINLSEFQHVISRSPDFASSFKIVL

With `CC1(C)CC(=O)C2=C(C1)NC(Nc1nc3ccccc3o1)=NC21CCCC1`, the Potency result was “inactive”. Next, `CC(C)(Nc1nc(-c2ccccc2C(F)(F)F)nc2ccccc12)c1ccc(-c2cccc(C(F)(F)F)c2)cc1`: “inactive”. As to `COc1ccc(NC(=O)c2[nH]c(C)c(C(C)=O)c2C)cc1S(=O)(=O)Nc1ccc(C#N)cc1`, the Potency entry is “inactive”. Next, `O=C(Cn1nc(-c2ccncc2)ccc1=O)NCCc1ccccc1`: “inactive”; `Cc1ccc(OCCn2c(CCNC(=O)c3cccnc3)nc3ccccc32)cc1`: “inactive”; `NC(=O)C1CCN(c2nc(-c3ccccc3Br)cs2)CC1`: “inactive”. With `COc1ccccc1-c1nnc(SCC#CCOC(=O)c2ccc(F)cc2)o1`, the Potency entry was “inactive”. Regarding `Cc1ccsc1CNc1ncnc2ccc(-c3ccc4c(c3)OCO4)cc12`, the Potency entry is “inactive”. For `Cc1cnc(-c2ccccc2C(C)C)nc1NCc1ccc(-c2cccnc2)cc1`, the Potency result was “inactive”. As for `S=C(NCCCc1cnc[nH]1)NCCCN(Cc1ccc(Cl)cc1)c1ccc(Br)cn1`, the entry is “inactive”. Take `CC(=O)N1CCCc2cc(S(=O)(=O)Nc3ccc(C)c(C)c3)ccc21`: the Potency result was “inactive”. Next, `O=C(NC1CCCc2c1cnn2-c1ccc(F)cc1F)c1ccc(C2(C(F)(F)F)N=N2)cc1` (stereo not given): “inactive”; `O=C1NS(=O)(=O)C(c2ccccc2)C1c1ccccc1` (stereo not given): “inactive”; `NC(N)=NCCC[C@H](NC(=O)CNC(=O)c1ccccc1)C(=O)Nc1cc(C(F)(F)F)ccc1Cl`: “inactive”. As for `COc1cc(-c2ccc3ncnc(NCc4cccs4)c3c2)cc(OC)c1OC`, the entry is “inactive”; as for `COc1ccc(C2=Nn3c(nnc3-c3cccc(OC)c3)SC2)cc1`, “inactive”.

Consider `Cc1cnc(-c2ccccc2C(C)C)nc1NCC1CCN(c2cccnc2)C1` (stereo not given), for which the Potency result is “inactive”. As for `Cc1cc(-c2nnc3n2CCCCCCC3)c(C)n1-c1ccccc1`, the entry is “inactive”; as for `Cc1ccc(NS(=O)(=O)c2ccc3c(c2)NC(=O)CO3)cc1C`, “inactive”; as for `Cc1cc2c(s1)c1cnn(Cc3ccc(OC(F)F)cc3)c(=O)c1n2C`, “inactive”. Regarding `Cc1ccc(-c2csc3ncnc(Sc4nnnn4C)c23)cc1`, the Potency entry is “inactive”. On to `Cc1cccc(-c2csc3ncnc(Sc4nnnn4C)c23)c1`, for which the Potency result is “inactive”. For the compound `O=S(=O)(c1ccc2c(c1)OCCO2)N1CCN(S(=O)(=O)c2ccccc2Cl)CC1`, the Potency result was “inactive”.

`COC(=O)c1nc(Nc2cc(F)cc(F)c2)nc(NC2CCCC2)n1`: the Potency entry is “inactive”.

As for `O=c1c2ccccc2nc2sc(Nc3cccc(Br)c3)nn12`, the Potency entry was “inactive”.

For `COC(=O)c1cc2c(s1)c1cnn(Cc3ccccc3F)c(=O)c1n2C`, the Potency result was “inactive”. As for `CCc1ccc(NC(=O)c2cnn3c(C)cc(C)nc23)cc1`, the Potency entry is “inactive”.

Take `COc1ccc(C2Nc3ccccc3C(=O)N2CC(C)(C)C)cc1COc1ccc(NC(C)=O)cc1` (stereo not given): the Potency result was “inactive”.

Turning to `Cc1ccc(OCCn2c(CCNC(=O)c3cccc(NC(=O)OC(C)(C)C)c3)nc3ccccc32)cc1`, the Potency entry is “inactive”. Next, `O=C(Nc1ccc2c(c1)OCCO2)c1ccc(-c2nc3ccccc3[nH]2)cc1`: “inactive”; `Cc1nc(-c2ccccc2)oc1-c1ccc2ncnc(NCc3ncc[nH]3)c2c1`: “inactive”. For `COc1ccc(-c2nnc3n2N=C(c2ccc(OC)cc2OC)CS3)cc1`, the Potency entry is “inactive”.

As for `N#Cc1c(-c2ccc(C(F)(F)F)cc2)no[n+]1[O-]`, the Potency result is “inactive”. As for `COc1cc(O)c(C(CC(=O)N2CCCC(C#N)C2)c2ccc3c(c2)OCO3)c(OC)c1` (stereo not given), the entry is “inactive”; as for `O=C(NCC#CCSc1nnc(-c2cccc3ccccc23)o1)c1cccs1`, “inactive”. Regarding `CC(=O)c1ccc(NC(=O)Nc2nnc(-c3ccncc3)s2)cc1`, the Potency entry is “inactive”. Next, `CC(=O)N1CCN(S(=O)(=O)c2ccc3c(c2)CC(=O)N3)CC1`: “inactive”. As for `COc1cccc(C2=Nn3c(nnc3-c3ccc(OC)cc3OC)SC2)c1`, the entry is “inactive”. Take `COc1ccc(S(=O)(=O)NC2CCN(C#N)CC2)cc1`: the Potency entry was “inactive”. Regarding `Nc1cc(-c2nc(Nc3ccc(F)c(F)c3)c3ccccc3n2)ccn1`, the Potency entry was “inactive”. As for `Nc1cccc([S+](=O)([O-])N2CCCN([S+](=O)([O-])c3cccc(N)c3)CC2)c1`, the entry is “inactive”. As for `COc1cccc(C2c3c(ncn(-c4ccccc4Br)c3=N)Oc3ccc4ccccc4c32)c1` (stereo not given), the entry is “inactive”.

Take `COc1cccc(C2c3c(ncn(-c4ccccc4C(C)(C)C)c3=N)Oc3ccc4ccccc4c32)c1` (stereo not given): the Potency result was “inactive”. Next, `CCCCCCNC(=O)Nc1nnc(-c2ccncc2)s1`: “inactive”.

For `Cc1cccc(-n2cnc3cc(C(=O)N4CC(C)CC(C)C4)ccc32)c1` (stereo not given), the Potency entry was “inactive”. Next, `O=S1(=O)Nc2c(ccc3cccnc23)-c2ccccc21`: “inactive”. In the case of `[O-][n+]1onc(-c2ccccc2)c1CO`, the Potency entry was “inactive”. For `CC(=O)NC(c1cc(Cl)c2cccnc2c1O)C1CC1` (stereo not given), the Potency result was “inactive”. Take `O=C(Cc1nnc(CNC(=O)c2ccccc2)o1)Nc1cc(C(F)(F)F)ccc1Cl`: the Potency result is “inactive”.

In the case of `Cc1ccc(C2N=C(Nc3nc4ccccc4o3)NC3=C2C(=O)CCC3)s1` (stereo not given), the Potency result was “inactive”. With `Cc1cc(C=CC#N)cc(C)c1Nc1nc(Nc2ccc3scnc3c2)c2[nH]cnc2n1`, the Potency entry was “inactive”. As for `COc1ccc(C2Nc3ccccc3C(=O)N2Cc2ccc(C(C)(C)C)cc2)cc1COc1ccc(NC(C)=O)cc1` (stereo not given), the entry is “inactive”; as for `COc1cccc(C2c3c(ncn(-c4ccc(C(C)(C)C)cc4)c3=N)Oc3ccc4ccccc4c32)c1` (stereo not given), “inactive”.

Regarding `Cc1ccc(S(=O)(=O)Nc2ccc(NS(=O)(=O)c3ccc(C)cc3)c3ncccc23)cc1`, the Potency entry was “inactive”.

On to `CS(=O)(=O)/C=C/c1nc(Nc2cc(F)cc(F)c2)c2ncn(CC(F)F)c2n1`, for which the Potency entry is “inactive”. On to `O=C(O)c1ccc(S(=O)(=O)N[C@H](Cc2c[nH]c3ccccc23)C(=O)O)cc1`, for which the Potency entry is “inactive”.

Regarding `Cc1cc(C)nc(NC(=S)N2CCN(c3ccc4ccccc4n3)CC2)c1`, the Potency result was “inactive”.

In the case of `O=C(Cc1nnc(-c2nc3ccccc3[nH]2)o1)Nc1cc(C(F)(F)F)ccc1Cl`, the Potency result was “inactive”. For the compound `CCCCN(CCCNC(=S)NCCCc1cnc[nH]1)c1ccc(Br)cn1`, the Potency result was “inactive”. Take `Cc1ccc(CN(C)c2ncnc3ccc(-c4ccc(CO)o4)cc23)o1`: the Potency result is “inactive”.
